A selection: hits, their analogues and other compounds. The true share with any hit is near 13%.
HCMV inh: human cytomegalovirus inhibition. 410,000 compounds, 4.5% hits. HFF cells, HCMV-luciferase reporter, 72 h; active compounds read low. AID 1259415. activity change, negative = inhibition, % at 57.5 µM; in the data active = activity change below about -60%; inconclusive = no clear call, values can overlap the other calls; inactive = above about -39%
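Screen run at 2 compound doses on HFFs infected with reporter HCMV, MOI 1 PFU/cell. Luciferase activity from cell lysates at 72 h post infection gave inhibition relative to buffer-only and Salinomycin wells.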
Pf growth 96h: P. falciparum growth inhibition at 96 hour, primary screen for plastid delayed-death inhibitors | Potency, µM (top dose mostly 28.7 µM), usual class: inhibitors | P. falciparum luciferase reporter growth, 96 h | 320,000 compounds, 6.9% hits
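Luminescence readout: decreased luciferase signal marks inhibited growth of reporter-expressing P. falciparum in infected red cells (2% hematocrit, 0.05% parasitemia final), exposed to compound two generations (96 h, 37 C, 5% CO2).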
HCV inh: HCV inhibition | Potency, µM (titrated, usually from 41.8 µM), actives largely listed as inhibitors | 340,000 compounds, 3.4% hits | Huh7.5.1 HCVcc-Cre infection, luciferase reporter, 44 h
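Infectious HCVcc-Cre (~0.5 moi) was added to cells just after compound, with cells seeded 4 h earlier at 1,000 per well. Luciferase activity after 44 h culture reported infection; substrate was incubated 15 min at room temperature before reading.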
Pf growth 48h: P. falciparum growth inhibition at 48 hours (one generation); 310,000 compounds, 5.9% hits; Potency, µM (series often up to 28.7 µM), actives largely listed as inhibitors; P. falciparum luciferase growth in erythrocytes, 48 h; AID 504832
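Firefly luciferase activity from engineered P. falciparum reports growth; inhibitors lower the luminescent signal. Cultures contained 2% hematocrit erythrocytes at 0.1% final parasitemia.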
A number is an active result; 0 = inactive; ? = inconclusive; - = not tested or not shown. Unless noted, calls come from the whole dose curve; as a rule, active = well fitted inhibition curve with a large enough effect; inconclusive = small, poorly fitted or top-dose-only effect, or another doubt; inactive = no such curve, though single readings can be large or run the other way.

SMILES	HCMV inh	Pf growth 96h	HCV inh	Pf growth 48h
CCCCOc1ccc(OCCNC(=O)c2ccco2)cc1	0	?	0	9.28µM
CC1=CC=CC2=NC(=O)CC(C)(C(=O)N(CC(=O)NC3CCCC3)c3ccc(F)cc3)N12 (stereo unspecified)	-82	0	0	0
COc1ccc(OC)c(-n2c(-c3ccc(O)cc3O)n[nH]c2=S)c1	0	0.013µM	0	?
CCOC(=O)c1[nH]c2ccccc2c1NC(=O)c1ccccc1F	0	-	-	-
CCOC(=O)c1sc(NC(=O)CCCn2nc([N+](=O)[O-])c(Cl)c2C)c(C(=O)OCC)c1C	0	1.3µM	0	0
COc1ccc(-c2noc(N3CCC(C(=O)N(C)c4ccccc4C)CC3)n2)cc1	?	?	11.2µM	?
OC(CNC1CCCC1)COc1ccc(Cl)cc1 (stereo unspecified)	0	0	?	15µM
Cc1ccc(NC(=O)C2CCN(c3nc4ccccc4[nH]3)CC2)c(C)c1	0	-	-	-
COc1ccc(S(=O)(=O)N2CCCCC2)cc1NC(=O)C1CSC2(C)CCC(=O)N12 (stereo unspecified)	-	0	0	?
O=C1Nc2ccc(Br)cc2/C1=C/C(=O)c1ccc2c(c1)OCO2	-100.3	0	?	0
CCOc1cc2[nH]c(=O)n(Cc3ccc(C(=O)NCCCN4CCC(C)CC4)cc3)c(=O)c2cc1OCC	-64.4	0	?	?
COC1=C(N)C(=O)c2nc(-c3nc(C(=O)O)c(C)c(-c4ccc(OC)c(OC)c4O)c3N)ccc2C1=O	-	0.019µM	0.32µM	0.052µM
O=C1CN(C(=O)Cn2ncc(Cl)c(Cl)c2=O)c2ccccc2N1	-94.9	?	5.62µM	0
CCCCN(C)CCNC(=O)c1ccc(Cn2c(=S)[nH]c3ccc(Br)cc3c2=O)cc1	0	10.4µM	11.2µM	?
COc1ccc(CNC(=O)CCNS(=O)(=O)c2ccc3c(c2)oc(=O)n3C)cc1	0	12µM	?	0
O=C(Nc1ccc(N2CCCCC2)c(Cl)c1)c1cccnc1	-78	0	?	0
CCN(CC)CCNc1ncnc2c1sc1nc(N3CCCC3)c3c(c12)CC(C)(C)OC3	0	0	2µM	10µM
O=C(NCC1CCCCC1)c1ccc2sc([C@H]3C[C@H](O)[C@@H](CO)O3)nc2c1	0	-	-	-
CC(C)C(NC(=O)Cc1ccccc1)C(=O)N1CCN(c2cccc(Cl)c2)CC1 (stereo unspecified)	-101	?	11µM	?
CCOC(=O)/C(C(=Nc1ccccc1)Nc1ccccc1)=C(\C)O	0	10µM	0	0
CC(=O)Nc1ccc(NC(=O)CCc2c(C)nc3c(c(C)nn3-c3ccc(C)cc3)c2C)cc1	0	-	-	-
Clc1ccc2c(c1)CCc1cccnc1C2=C1CCNCC1	-	?	-	13µM
CCc1ccc(NC(=O)C2CCN(S(=O)(=O)c3c(C)noc3/C=C\c3ccc(OC)cc3)CC2)cc1	0	-	-	-
O=C(Nc1nc2ccccc2n1CCN1CCCC1)c1ccc(Cl)cc1	0	?	?	?
O=C(Nc1cccc(S(=O)(=O)N2CCCC2)c1)c1cccnc1	0	0	0	0
SMILES	HCMV inh	Pf growth 96h	HCV inh	Pf growth 48h
CC1(C)CC2CC(C)(CN2S(=O)(=O)c2ccc(C(=O)Nc3cc(S(=O)(=O)N4CCOCC4)ccc3Cl)cc2)C1 (stereo unspecified)	0	2.6µM	0	3.7µM
Nc1c(C(=O)Nc2ccc(S(=O)(=O)N3CCCC3)cc2)sc2nc3ccc(OC(F)(F)F)cc3cc12	-95.8	0	?	10.4µM
Cc1cc(C(=O)CSc2nc(N)cc(=O)[nH]2)c(C)n1CC1CCCO1 (stereo unspecified)	0	-	?	-
CC(=O)Nc1ccc(OCC(O)Cn2c(C)nc3ccccc32)cc1 (stereo unspecified)	0	0	0	-
COc1ccc(CCC(=O)Nc2sc(C(=O)N(C)C)c(C)c2C#N)cc1	0	?	0	0
Cc1cc(NCCNC2=CC(=O)CCC2)nc2ccccc12	0	?	0	?
Nc1cc2c(cc1[N+](=O)[O-])-c1ccccc1C2=NO	-68	-	?	-
COc1ccc(S(=O)(=O)NCc2cccn2Cc2cc(C)ccc2C)cc1OC	0	-	-	-
Cc1oc2c(c1C(=O)O)C(=O)c1ccccc1C2=O	0	?	0	?
COc1ccc(OC)c(NC(=O)Cn2cc(C#N)c3cc(Br)ccc32)c1	-66	0	?	?

Compound activity (PubChem BioAssay)
